HEK293 tox: Cytotoxic Profiling in HEK 293 Cell Line of Diverse Libraries Using Quantitative High-Throughput Screening; HEK 293 viability, ATP luminescence (CellTiter-Glo), 48-72 h; Potency, µM (top dose mostly 115 µM), hits mostly inhibitors; hit rate 6.6% among 94,000; AID 1345083, 2018; also: nearly all actives have a fitted effect of over 60% in size
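HEK 293 cells at 250 cells/well were exposed to compounds by pintool transfer for 48 or 72 hr at 37 degree Celsius, 5% CO2. Viability was read as ATP-coupled luminescence with CellTiter-Glo after 10 min at room temperature.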
NIH3T3 tox: Cytotoxic Profiling in NIH 3T3 Cell Line of Diverse Libraries Using Quantitative High-Throughput Screening. hit rate 4.3% among 94,000. AID 1345082, 2018. Potency, µM (highest dose often 96.7 µM), hits mostly inhibitors. NIH 3T3 viability, CellTiter-Glo ATP luminescence, 48-72 h; also: nearly all actives have a fitted effect of over 55% in size
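Cells were seeded at 400 per well, treated with pin-transferred compound, and kept 48 or 72 hr at 37 °C before CellTiter-Glo addition and luminescence imaging of cellular ATP.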
hNpr1 antagonist: Natriuretic polypeptide receptor (hNpr1) antagonism - Primary qHTS | hit rate 1.6% among 76,000 | Potency, µM (top dose mostly 46.3 µM), usual class: inhibitors | Atrial natriuretic peptide receptor 1 (Homo sapiens), P16066 | AID 1347048, 2019 | HEK293 hNpr1 GloSensor cGMP, ANP-stimulated luminescence; calls by dose curve; also: nearly all actives have a fitted effect of over 60% in size
Target sequence (P16066 whole entry, looked up): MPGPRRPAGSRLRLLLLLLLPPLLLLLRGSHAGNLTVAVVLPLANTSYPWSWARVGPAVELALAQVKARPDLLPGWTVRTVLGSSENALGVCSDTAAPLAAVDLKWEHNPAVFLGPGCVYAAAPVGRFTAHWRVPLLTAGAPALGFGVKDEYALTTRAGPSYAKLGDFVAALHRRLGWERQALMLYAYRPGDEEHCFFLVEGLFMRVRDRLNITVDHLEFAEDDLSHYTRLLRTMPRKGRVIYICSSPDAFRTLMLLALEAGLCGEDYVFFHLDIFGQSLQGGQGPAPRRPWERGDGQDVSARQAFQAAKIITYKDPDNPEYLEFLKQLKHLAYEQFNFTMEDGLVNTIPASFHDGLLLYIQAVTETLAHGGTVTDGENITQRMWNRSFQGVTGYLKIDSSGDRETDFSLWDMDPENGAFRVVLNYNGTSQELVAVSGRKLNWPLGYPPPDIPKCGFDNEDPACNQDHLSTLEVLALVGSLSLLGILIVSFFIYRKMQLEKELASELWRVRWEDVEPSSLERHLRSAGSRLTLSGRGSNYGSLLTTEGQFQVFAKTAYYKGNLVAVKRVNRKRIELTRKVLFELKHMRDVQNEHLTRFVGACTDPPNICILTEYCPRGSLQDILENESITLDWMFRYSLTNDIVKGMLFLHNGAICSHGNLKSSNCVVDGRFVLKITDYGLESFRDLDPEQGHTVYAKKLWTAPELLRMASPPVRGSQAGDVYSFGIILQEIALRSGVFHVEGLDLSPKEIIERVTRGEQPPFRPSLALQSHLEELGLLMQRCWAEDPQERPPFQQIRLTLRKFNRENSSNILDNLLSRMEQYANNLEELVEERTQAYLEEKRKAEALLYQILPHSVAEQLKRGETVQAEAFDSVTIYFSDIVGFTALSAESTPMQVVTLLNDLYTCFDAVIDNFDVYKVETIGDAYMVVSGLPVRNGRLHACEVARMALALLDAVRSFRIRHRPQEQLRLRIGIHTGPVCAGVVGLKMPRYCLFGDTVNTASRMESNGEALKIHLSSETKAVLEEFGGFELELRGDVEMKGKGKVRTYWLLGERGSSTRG
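HEK293 cells stably expressing human Npr1 and cGMP GloSensor pGS-40F, loaded 2 h with 2% GloSensor reagent, given compound 30 min at room temperature. Luminescence read before and 20 min after 0.1 nM hNppA.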
FLuc inh: Firefly luciferase inhibition profiling of diverse chemical library using quantitative high-throughput screening | hit rate 2.5% among 76,000 | Potency, µM (highest dose often 115 µM), most hits filed as inhibitors | purified P. pyralis luciferase, luminescence, biochemical; also: nearly all actives have a fitted effect of over 65% in size
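Cell-free enzyme assay, 10nM P. pyralis luciferase, luciferin and ATP each at 10uM. Inhibition profiled over a 6-point titration, read as luminescence.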
Numbers stand for hits; . = inactive; ? = inconclusive; / = no result given. Hits are enriched below; roughly 11% of the tested compounds scored in any of these assays. Unless noted, calls follow the shape of the dose curve; as a rule, active = well fitted curve in the direction sought with a large enough effect; inconclusive = small, poorly fitted or top-dose-only effect, or another doubt; inactive = no such curve, though single readings can be large; an effect the other way counts as inactive or inconclusive.

SMILES | HEK293 tox | NIH3T3 tox | hNpr1 antagonist | FLuc inh
Cc1cccc(CNCc2ccccc2OCC(O)CN2CCSCC2)c1 (configuration not stated) | ? | ? | ? | .
Cc1cccc(-c2cccc(NC(=O)C3CCCN(C(=O)c4cccc(C)n4)C3)c2)c1 (configuration not stated) | ? | ? | . | 25µM
O=C(c1cccc(-c2ccccn2)c1)N1CCN(C(=O)c2ccccc2F)CC1 | ? | . | / | /
O=C(c1ccc2oc(-c3ccccn3)nc2c1)N1CCOCC1 | . | ? | / | /
COc1cccc(CN2Cc3cc(NC(=O)c4cccc(OC)c4)ccc3OCC2=O)c1 | 25µM | ? | . | ?
COc1ccc(-c2ccc(C(=O)N3CCC(NC(=O)c4ccc(F)cc4)C3)cc2)nn1 (configuration not stated) | . | . | / | /
CC(C)c1cccc(-c2cc(NCc3ccccn3)nc3[nH]ccc23)n1 | 45µM | ? | . | ?
Cc1ccc(C2NC(=O)N(CC(=O)Nc3ccc(C(F)(F)F)cc3)C3=C2C(=O)OC3)cc1 (configuration not stated) | 25µM | 32µM | ? | .
Cc1nc(-c2ccccc2)n(CC(=O)Nc2ccc(F)cc2)c(=O)c1CCO | ? | ? | . | .
CCC(c1cccs1)N1C(=O)[C@H]2CN(S(=O)(=O)c3ccccc3C)C[C@H]2C1=O (some centres not stated) | ? | . | . | .
COc1nc2ccccc2nc1CCC(=O)N[C@H]1COC[C@H]1Cc1cc(C)no1 | . | . | . | .
CC1(C(=O)NCc2ccncc2)CCCc2cnc(Nc3ccccc3)nc21 (configuration not stated) | . | 100µM | . | .
Cc1cccc(CC(=O)N2CCCCCC2c2nnc(-c3ccccc3)o2)c1 (configuration not stated) | 79.4µM | ? | . | .
COc1cccc(-c2cc(C3CCN(C(=O)c4ccc(Cl)cc4)CC3)[nH]n2)c1 | 44.7µM | ? | ? | .
OCc1ccc(CN2Cc3[nH]cnc3C[C@H]2c2nc(-c3ccc4ccccc4c3)no2)o1 | 79.4µM | 79.4µM | . | ?
O=C(Cc1cccc(Cl)c1)N1CCC2(CC1)CC(c1cccc(C(F)(F)F)c1)=NO2 | 28.2µM | ? | / | /
C=CCn1cc2c3c(cccc31)[C@H](CC(C)C)N[C@H](C(=O)NCCOC)C2 | 56.2µM | 89.1µM | . | ?
Cc1nc(CN2Cc3nc(Nc4ccc(C(F)(F)F)cc4)ccc3OCC2=O)cs1 | ? | ? | ? | .
O=C(c1ccccc1)N1CCCC(C(=O)N2CCC(c3nc4ncccc4[nH]3)C2)C1 (configuration not stated) | . | . | / | /
CCOC(=O)C1CCN(C(=O)c2ccc3nc(-c4cccc(C)n4)oc3c2)CC1 | . | . | / | /
COc1cccc(CN2C[C@@H](CO)[C@H](NC(=O)c3ccccc3)C2)c1 | 35µM | ? | . | .
O=C(NCc1ccccc1)c1ccccc1OC1CN(Cc2cccc(F)c2F)C1 | ? | 20µM | / | /
Cc1cc(C(=O)N[C@H]2[C@H](O)[C@H](O)C[C@@H]2c2ccccc2)c(C(F)(F)F)o1 | . | . | . | .
COc1cccc(CN2CCCCCCNC(=O)CC2c2ccccc2)c1OC (configuration not stated) | 45µM | 40µM | . | .
CC(=O)Nc1ccc(C(=O)NC2CCN(c3cc(-c4cccs4)[nH]n3)C2)cc1 (configuration not stated) | . | . | . | .
SMILES | HEK293 tox | NIH3T3 tox | hNpr1 antagonist | FLuc inh
O=C(NC1CCN(Cc2ccc(-c3ccsc3)cc2)C1)c1cccc(Cl)c1 (configuration not stated) | 45µM | ? | / | /
Cc1ccc(CN2CCc3nc(C(=O)Nc4cccnc4)oc3CC2)o1 | ? | . | . | ?
O=C(NCCN1CCOCC1)C1CCCCc2nnc(-c3ccccc3)n21 (configuration not stated) | . | . | / | /
CCOc1ccc(CC(=O)N2CCN(c3cc(-c4cccs4)[nH]n3)CC2)cc1OCC | 44.7µM | 28.2µM | . | .
CN(C)[S+](=O)([O-])c1ccc2c(c1)OCCN(Cc1ccccc1Cl)C2 | ? | 56µM | . | .
COc1ccc(-n2nc3n(c2=O)CCN(Cc2cccnc2)C3)cc1 | . | ? | / | /
CN(C)CCOCC1(C)COc2ccc(C(=O)Nc3ccc4[nH]ccc4c3)cc2N1 (configuration not stated) | ? | ? | . | 50.1µM
